This is part of a sample that, as a whole, favours compounds with a hit. Of some 83,000 tested, about 20% had one in any assay.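 Results are percent growth after 48 hours of single-concentration exposure. 100 means growth as in untreated cells, lower positive values show inhibition; negative values down to -100 show cell death.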 Active and inactive are the calls of the source. The calls were made as follows: active = growth percent below 10; inactive = the rest.
Experiments:
Experiment in all cases: NCI-60 one-dose screen, 48 h (100 = growth as untreated, 0 = no growth, -100 = all killed)
Settings in all cases: 10 µM unless noted
[1] = system: SR leukemia
[2] = system: RPMI-8226 leukemia
[3] = system: OVCAR-8 ovarian
[4] = system: OVCAR-5 ovarian
[5] = system: OVCAR-4 ovarian
[6] = system: SK-OV-3 ovarian
[7] = system: IGROV1 ovarian
[8] = system: OVCAR-3 ovarian
[9] = system: HS 578T breast
[10] = system: NCI/ADR-RES ovarian

Measured: growth

O=C(Nc1ccccc1)P(=O)(O)c1ccccc1
inactive: [1] 98% | [2] 111% | [3] 92.4% | [4] 92.9% | [5] 105% | [6] 113% | [7] 121% | [8] 104% | [9] 107% | [10] 99.4%

COc1ccc2c(c1)sc1nc(-c3ccc(Br)cc3)cn12
inactive: [1] 120% | [2] 112% | [3] 102% | [4] 101% | [5] 100% | [6] 117% | [8] 122% | [9] 125% | [10] 92.4%
active: [7] -23.9%

CC(C)CNc1nc(N=[N+]=[N-])nc(NCC(C)C)n1
active: [1] -7.86% [100 µM]
inactive: [2] 33.1% [100 µM] | [3] 57.3% [100 µM] | [4] 75% [100 µM] | [5] 52.7% [100 µM] | [6] 83.7% [100 µM] | [7] 70.9% [100 µM] | [8] 60.1% [100 µM] | [9] 61.1% [100 µM] | [10] 54.1% [100 µM]

COc1cccc(CCN2C(=O)CCC3=C2CCC3=O)c1
inactive: [1] 102% | [2] 98.1% | [3] 108% | [4] 104% | [5] 104% | [6] 102% | [7] 103% | [8] 114% | [9] 130% | [10] 104%

COc1ccc2c(c1)[n+](=O)c(C(=O)/C=C/c1cc(OC)c(OC)c(OC)c1)c(C)n2[O-]
inactive: [1] 29.5% | [2] 32.3% | [3] 57.4% | [4] 102% | [5] 72.3% | [6] 82.3% | [8] 102% | [9] 63.4% | [10] 73%
active: [7] -27.6%

N#Cc1ccccc1C#Cc1ccccc1C#Cc1ccc(OCCCCCCOc2ccc(C#Cc3ccccc3C#Cc3ccccc3C#N)cc2)cc1
active: [7] -19%
inactive: [1] 113% | [2] 108% | [3] 98.7% | [4] 96% | [5] 107% | [6] 111% | [8] 126% | [9] 110% | [10] 104%

N#Cc1c(-c2ccccc2)cc(-c2ccccc2)n(CCCCCCC(=O)O)c1=O
inactive: [1] 88.4% | [2] 108% | [3] 69.4% | [4] 99.5% | [5] 111% | [6] 117% | [7] 105% | [8] 109% | [9] 101% | [10] 102%

CC[N+](CCCCCCCCCC[N+](CC)(c1ccccn1)c1ccccn1)(c1ccccn1)c1ccccn1
active: [1] -19.8% | [2] 1.5% | [3] 7.02% | [6] 8.24% | [7] -35.2% | [8] 3.49%
inactive: [4] 24.1% | [5] 20.5% | [9] 28.5% | [10] 63.6%

Nc1c(C(=O)Nc2cccc(Cl)c2)sc2nc3c(cc12)C(O)CCC3 (stereo not given)
inactive: [3] 36.8% | [4] 51.2% | [5] 52.7% | [6] 35.4% | [7] 31.1% | [9] 24.5%
active: [1] 8.19% | [2] 6.38% | [8] -33.4% | [10] 8.73%

COc1ccc2c(c1)CC[C@@H]1[C@@H]2CC[C@]2(C)[C@@H](O)C(=O)C[C@@H]12
inactive: [1] 84.2% | [2] 103% | [3] 101% | [4] 95.8% | [5] 107% | [6] 120% | [7] 115% | [8] 106% | [9] 100% | [10] 105%

CCOc1cc(/C=C/C(=O)CC(=O)/C=C/c2ccc(OC(=O)CNCCN(CC)CC)c(OCC)c2)ccc1OC(=O)CNCCN(CC)CC
active: [1] -42.1% | [2] -52.9% | [3] 4.23% | [4] -34.5% | [7] -67.7% | [8] 0.276% | [9] 1.48%
inactive: [5] 18.1% | [6] 32.6% | [10] 16.3%

CC1c2ccccc2-c2ccccc2N1C (stereo not given)
inactive: [1] 96.3% | [2] 90.5% | [3] 106% | [4] 101% | [5] 110% | [6] 101% | [7] 98.3% | [8] 104% | [9] 112% | [10] 108%

C[C@H]1c2cccc(O)c2C(O)=C2C(=O)[C@]3(O)C(O)=C(C(N)=O)C(=O)[C@@H](N(C)C)[C@@H]3[C@@H](O)[C@@H]21
inactive: [1] 30% | [2] 27% | [3] 33.5% | [4] 78.4% | [5] 66.8% | [6] 70.2% | [7] 21.4% | [8] 49% | [9] 69.8% | [10] 66%

Cc1ccc(C2=NNC(c3sc(Cl)nc3Cl)C2)cc1 (stereo not given)
inactive: [2] 97.9% | [3] 100% | [4] 116% | [5] 84.7% | [6] 88.4% | [7] 80.6% | [8] 101% | [9] 116% | [10] 94.5%
active: [1] 3.24%

C1=C(Cc2ccccc2)n2cnc3ncnc(c32)S1
inactive: [1] 36.8% | [2] 28% | [3] 73.5% | [4] 70.5% | [5] 40.1% | [6] 19.7% | [7] 86.8% | [8] 15.8% | [9] 75.3% | [10] 56.7%

Oc1c(Cl)cc(Cl)c(Cl)c1Cc1c(O)c(Cl)cc(Cl)c1Cl
active: [2] 6.95% | [3] 7.43% | [9] -1.24% | [10] 3.82%
inactive: [1] 63.9% | [4] 39.4% | [5] 29.5% | [6] 19.1% | [7] 25.1% | [8] 10.8%

COc1ccc(-c2nc3sc4c(c3c(=O)[nH]2)CCCCCC4)cc1
inactive: [1] 27.9% | [2] 72% | [3] 70.7% | [4] 83.8% | [5] 50.4% | [6] 48% | [7] 63.1% | [8] 44.2% | [9] 58.4% | [10] 51.2%

C/C(=C\CCc1ccoc1)CC/C=C(\C)CCCC1COC(=O)C1 (stereo not given)
inactive: [1] 100% | [2] 97.1% | [3] 95.6% | [4] 101% | [5] 87.6% | [6] 101% | [7] 96.1% | [8] 105% | [9] 97.5% | [10] 101%

C[C@H]1O[C@@H](O[C@H]2[C@@H](O)C[C@H](O[C@H]3[C@@H](O)C[C@H](O[C@H]4CC[C@]5(C)C6CC[C@]7(C)[C@@H](C8=CC(=O)OC8)CC[C@]7(O)C6CC[C@@H]5C4)O[C@@H]3C)O[C@@H]2C)C[C@H](O)[C@@H]1O (stereo not given in full)
active: [1] -32.7% | [2] -18.8% | [3] -79.1% | [4] -100% | [5] -51.4% | [6] -92.5% | [7] -38.8% | [8] -100% | [9] -1.73% | [10] -79.2%

COc1cnc2c(c1)C(=O)c1c-2n(CCCN2CCCC2)c(=O)c2cc(F)ccc12
inactive: [9] 23.8%
active: [1] -9.13% | [2] -22.8% | [3] -13.3% | [4] 5.78% | [5] 4.61% | [6] -24.6% | [7] 4.37% | [8] -29.1% | [10] -3.22%

COc1cc(/C=C\C(C)=N\Nc2ccccc2)ccc1O
inactive: [1] 39.3% | [2] 76.3% | [3] 90.5% | [4] 84.7% | [5] 85.6% | [6] 121% | [7] 96% | [8] 89.2% | [9] 92.1% | [10] 77.4%

CSc1nc2nc3c(nc2c(=O)n1C)C(=O)c1ccccc1C3=O
active: [1] 6.56% | [2] -20.2% | [3] -8.36% | [4] -91.7% | [5] -53% | [6] -22.2% | [7] -53% | [8] -63.8% | [9] -21.6% | [10] -4.99%

NC(=N\N=C/Cc1ccccc1)/C(N)=N\N=C\Cc1ccccc1
inactive: [1] 81.5% | [2] 101% | [3] 107% | [4] 98.8% | [5] 100% | [6] 113% | [7] 119% | [8] 110% | [9] 105% | [10] 103%

COc1cc(NC(C)CCCN)c2nc(C)ccc2c1Oc1ccc(F)cc1 (stereo not given)
inactive: [1] 60.9% | [2] 70.3% | [3] 77.4% | [4] 83.4% | [5] 62.6% | [6] 105% | [7] 56.2% | [8] 71.3% | [9] 49.7% | [10] 77.6%

COc1cc(Cl)cc(-c2nn(-c3cccc(NC(=O)c4cc(C(F)(F)F)cc(C(F)(F)F)c4)c3)cc2-c2ccncc2)c1
inactive: [1] 41% | [2] 43.6% | [3] 55.4% | [4] 83% | [5] 72.1% | [6] 83.4% | [7] 100% | [8] 25.5% | [9] 81.1% | [10] 67.8%

O=C(CNc1ccc2c(c1)C(=O)c1ccccc1C2=O)Nc1ccc2c(c1)C(=O)c1ccccc1C2=O
active: [1] -8.94% | [2] -36.6% | [3] -25.3% | [4] -83.6% | [5] -26.4% | [6] -30.8% | [7] -72.9% | [8] -99.8% | [9] -1.05% | [10] -40%

Source: PubChem BioAssay (NCI)
